The nature of assay [1]: Primary qHTS for inhibitors of nuclear receptor binding SET domain protein 2 (NSD2) in an RCH-ACV wild type WT cells (2C) (AID 1645877; also: nearly all actives have a fitted effect of over 70% in size; also: potency is read from the fitted curve at half-maximal effect; as to activity change, negative = cell killing: % is scaled to controls: 0 for no effect and ±100 for the full control effect). (Quantitative high-throughput screening tests each substance at several concentrations.)
Assay [2] deals with Glutathione peroxidase 1 (Homo sapiens) (UniProt P07203). Put plainly: Primary qHTS Assay for Inhibitors of Recombinant Selenoprotein Glutathione Peroxidase 1 (GPX1) (AID 1845191). Also: nearly all actives have a fitted effect of over 65% in size. Also: potency is read from the fitted curve at half-maximal effect. As to activity, negative = inhibition: % is scaled to controls: 0 for no effect and ±100 for the full control effect. In a few lines: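 GR-coupled readout: NADPH consumption tracked by fluorescence, ex 340/em 450 nm, at t=0 and after 15 min at RT. Final mix 10 nM GPX1, 1 mM GSH, 0.5 mM CHP, 0.5 mM NADPH, 100 nM GR, 0.01% BSA, following 30 min enzyme–compound preincubation.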
Chain of Glutathione peroxidase 1 (Homo sapiens) (P07203 whole entry, looked up): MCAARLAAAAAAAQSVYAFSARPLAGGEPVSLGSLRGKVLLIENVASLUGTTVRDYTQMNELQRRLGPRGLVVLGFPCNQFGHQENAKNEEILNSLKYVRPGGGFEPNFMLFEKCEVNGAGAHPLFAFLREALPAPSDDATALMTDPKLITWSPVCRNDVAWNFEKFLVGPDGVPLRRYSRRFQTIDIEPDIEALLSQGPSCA

Assay [3] has as its target Phospholipid hydroperoxide glutathione peroxidase GPX4 (Homo sapiens) (UniProt P36969). Briefly: Primary qHTS Assay for Inhibitors of Recombinant Selenoprotein Glutathione Peroxidase 4 (GPX4) (AID 1845192). Also: nearly all actives have a fitted effect of over 65% in size. Also: potency is read from the fitted curve at half-maximal effect. As to activity change, negative = inhibition: series mostly up to about 50 µM; % is scaled to controls: 0 for no effect and ±100 for the full control effect. The method, boiled down: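 Steps: GPX4 plus compound, 30 min RT; add GR/GSH/NADPH master mix; start with cumene hydroperoxide; read 340/450 nm fluorescence at 0 and 15 min. Finals were 200 nM GPX4, 1 mM GSH, 0.5 mM CHP, 0.5 mM NADPH, 100 nM GR.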

Assay [4] concerns the target Luciferin 4-monooxygenase (Photinus pyralis) (UniProt P08659). Put plainly: Primary firefly luciferase (FLuc) qHTS assay for identification of artifact compounds. (AID 1845220). Also: nearly all actives have a fitted effect of over 60% in size.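 As to activity change, negative = inhibition: series mostly up to about 54 µM; plate controls were DMSO vehicle for no effect and no enzyme for full effect.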 The method, boiled down:
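Titrated compounds were incubated 15 min at RT, protected from light, with luciferin and ATP at 10 uM; reaction started with 10 nM FLuc, luminescence imaged at 5 min, and concentration-response fitted by Hill equation.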

Assay [5] is described as follows: Primary fluorescence-based thiol-reactive (MSTI) qHTS assay for identification of artifact compounds. (AID 1845221). Also: nearly all actives have a fitted effect of over 65% in size. Also: potency is read from the fitted curve at half-maximal effect.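 As to activity change, negative = thiol reactive: series mostly up to about 54 µM; thiol-reactive compounds lower the probe fluorescence signal.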 In a few lines: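 Curve-fitted percent inhibition (4-parameter Hill) derived from fluorescence, Ex 525/Em 598 nm, scaled with Acetyl-MSTI and MSTI; 1 h incubation at room temperature.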
Assay [6] deals with Nanoluciferase (engineered Oplophorus gracilirostris luciferase). Briefly: Primary Nanoluciferase (NLuc) qHTS assay for identification of artifact compounds. (AID 1845222).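 Also: NLuc secreted into diluted conditioned medium of S16 cells; series mostly up to about 54 µM; 0% = DMSO and -100% = no enzyme.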 The method, boiled down: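 qHTS format, against NLuc in S16 cell-conditioned medium. Nano-Glo substrate 1:100 was added after 15 min at room temperature. Luminescence was taken after a further 5 min.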
A short description of assay [7]: Primary redox qHTS assay for identification of artifact compounds. (AID 1845223).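 Also: 0% = DMSO and 100% = reference compound.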 In a few lines: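 Redox-cycling detection via DTT (250 uM final) oxidation coupled to Amplex Red (25 uM)/HRP (250 mU/mL) in HBSS. 15 min preincubation plus 30 min after DTT, room temperature. Ex/Em 525/598 nm; 4-parameter Hill fit against DMSO and 10 uM DA3003.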

Results on 18 molecules are retold here after PubChem BioAssay (NCATS).

The structures appear in SMILES notation. Values joined by “and” are separate entries in the source; they are usually repeats but may differ in a detail not shown here. Identical values can stand only once. Unmarked numbers belong to inactive results. Records with an inconclusive call do not appear. Active and inactive are the calls of the source. Calls follow the shape of the dose curve; as a rule, active = well fitted curve in the direction sought with a large enough effect; inconclusive = small, poorly fitted or top-dose-only effect, or another doubt; inactive = no such curve, though single readings can be large; an effect the other way counts as inactive or inconclusive.

Chain of Phospholipid hydroperoxide glutathione peroxidase GPX4 (Homo sapiens) (P36969 whole entry, looked up): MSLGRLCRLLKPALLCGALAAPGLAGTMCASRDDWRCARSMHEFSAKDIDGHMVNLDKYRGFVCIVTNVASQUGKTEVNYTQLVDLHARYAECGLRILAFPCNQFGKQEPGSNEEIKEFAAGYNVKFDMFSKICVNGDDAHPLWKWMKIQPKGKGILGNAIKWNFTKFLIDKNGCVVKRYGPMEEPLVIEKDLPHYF

With `CCNC(=O)Nc1ncc(-c2cc(-c3c(C)cc(OC)cc3C)nc(-c3cnccn3)n2)s1`, the Potency result in assay [1], in assay [2], in assay [3], in assay [4], in assay [5] and in assay [6] was “inactive” each time. Besides, the Potency entry in assay [7] is “inactive”.

On to `CCCC(=O)O[C@@H]1[C@@H]2[C@@H](OC(C)=O)[C@]3(C)C(=O)[C@H]4[C@@H](OC(C)=O)C(C)(C)C[C@H]4[C@]3(C)C(=O)[C@@]2(OC(C)=O)C[C@@H]1C`, for which the Potency entry in assay [1], in assay [2], in assay [3], in assay [4], in assay [5] and in assay [6] was “inactive” each time. For the same molecule, the Potency entry in assay [7] was “inactive”.

Consider `C=C1CC23CC1CCC2C12OC(=O)C(C)(CCC1O)C2C3C(=O)O` (stereo unspecified), for which the Potency entry in assay [1], in assay [2], in assay [3], in assay [4], in assay [5] and in assay [6] was “inactive” each time. In addition, the Potency result in assay [7] is “inactive”.

With `CC(C)(C)c1ccc(S(=O)(=O)NCc2ccc(C(=O)Nc3cccnc3)cc2)cc1`, the Potency in assay [1] was 163 nM (active). In addition, the Potency entry in assay [2], in assay [3], in assay [4], in assay [5], in assay [6] and in assay [7] was “inactive” in each case.

For the molecule `CC1=C(C(=O)O)/C(=C\CO[C@@H]2O[C@H](CO)[C@@H](O)[C@H](O)[C@H]2O)C(OC(=O)/C=C\c2ccc(O)cc2)C1` (stereo partly specified), the Potency result in assay [1], in assay [2], in assay [3], in assay [4], in assay [6] and in assay [7] was “inactive” in each case. Also, in assay [5], the Potency is 4.62 µM (active).

Turning to `Cc1nc(NC(=O)N2CCCC2C(N)=O)sc1-c1csc(C(C)(C)C)n1` (stereo unspecified), in assay [1], the Potency is 4090 nM (active). For the same molecule, the Potency result in assay [2], in assay [3], in assay [4], in assay [5], in assay [6] and in assay [7] was “inactive” in each case.

With `CCNC(=O)C1OC(n2cnc3c(N)nc(NCCc4ccc(CCC(=O)O)cc4)nc32)C(O)C1O` (stereo unspecified), the Potency entry in assay [1], in assay [2], in assay [3], in assay [4], in assay [5] and in assay [6] was “inactive” throughout. Also, in assay [7], the Potency entry is “inactive”.

Regarding `COC(=O)C[C@H]1C(C)(C)[C@H](OC(=O)C(C)C)[C@@]2(O)C(=O)[C@]1(C)C1CC[C@]3(C)C(CC(=O)O[C@H]3c3ccoc3)[C@]13O[C@@H]32` (stereo partly specified), the Potency entry in assay [1], in assay [2], in assay [3], in assay [4], in assay [5] and in assay [6] was “inactive” throughout. Also, the Potency entry in assay [7] is “inactive”.

As to `CN(C)CCn1cc(S(=O)(=O)c2cccc(F)c2)c2cccnc21`, the Potency result in assay [1], in assay [2], in assay [3], in assay [4], in assay [5] and in assay [6] was “inactive” in each case. For the same molecule, in assay [7], the Potency result is “inactive”.

On to `C[C@@H]1C[C@H]2O[C@@H]2/C=C\C=C\C(=O)Cc2c(Cl)c(O)cc(O)c2C(=O)O1`, for which the Potency in assay [1] was 275 nM (active) and 640 nM (active). The Potency result in assay [2] and in assay [3] was “inactive” throughout. Also, the activity change, negative = inhibition in assay [4] was -8.64% [at 11.6 µM]. Further, in assay [5], the activity change, negative = thiol reactive was -4.56% [at 11.5 µM]. In assay [6], the activity, negative = inhibition is -2.67% [at 11.6 µM]. Further, the redox activity (% of DA3003) in assay [7] is 4.19% [at 11.5 µM].

In the case of `C=C1C(O)C(O)C2(CC3C(C)=CCC4C(C)(CO)CCCC34C)OC2C1O` (stereo unspecified), the Potency result in assay [1], in assay [2], in assay [3], in assay [4], in assay [5] and in assay [6] was “inactive” throughout. Moreover, in assay [7], the Potency entry is “inactive”.

As to `COc1ccc(-c2ccc3c(N4CCOCC4)nc(N4CC(C)OC(C)C4)nc3n2)cc1CO` (stereo unspecified), the Potency was 291 nM (active) in assay [1], 18 µM (active) in assay [2] and 22.7 µM (active) in assay [3]. In addition, the Potency result in assay [4], in assay [5], in assay [6] and in assay [7] was “inactive” in each case.

With `CC1(C)CC[C@]2(C(=O)O)[C@H](O)C[C@]3(C)C(=CCC4[C@@]5(C)CC[C@H](O[C@@H]6O[C@H](CO[C@@H]7OC[C@H](O)[C@H](O)[C@H]7O[C@@H]7OC[C@@H](O)[C@H](O)[C@H]7O)[C@@H](O)[C@H](O)[C@H]6O[C@@H]6O[C@H](CO)[C@@H](O)[C@H](O)[C@H]6O)C(C)(C)C5CC[C@]43C)[C@@H]2C1` (stereo partly specified), the activity change, negative = cell killing in assay [1] is -6.47% [at 9.23 µM]. Moreover, the Potency entry in assay [2] and in assay [3] was “inactive” in each case. Besides, the activity change, negative = inhibition in assay [4] is 0.747% [at 11.6 µM]. In addition, the activity change, negative = thiol reactive in assay [5] was 242% [at 11.5 µM]. The activity, negative = inhibition in assay [6] is 3.21% [at 11.6 µM]. In addition, the redox activity (% of DA3003) in assay [7] was 15.6% [at 11.5 µM].

Turning to `CC1COC2(OC3CC4C5CC(O[C@@H]6O[C@H](C)[C@@H](O[C@@H]7O[C@@H](C)[C@H](O)[C@@H](O)[C@H]7O)[C@H](O)[C@H]6O)C6CC(O)CCC6(C)C5CCC4(C)C3C2C)C(O)C1` (stereo partly specified), the Potency result in assay [1], in assay [2], in assay [3], in assay [4], in assay [5] and in assay [6] was “inactive” each time. Besides, the Potency result in assay [7] is “inactive”.

For `COC(=O)C1(C)c2[nH]c3ccccc3c2CCN1C(=O)CCl` (stereo unspecified), the Potency in assay [1] is 2580 nM (active). The Potency result in assay [2], in assay [3], in assay [4], in assay [5], in assay [6] and in assay [7] was “inactive” in each case.

For the molecule `CC1(C)CCCC2(C)C=C(C(=O)O)C(O)CC12` (stereo unspecified), the Potency entry in assay [1], in assay [2], in assay [3], in assay [4], in assay [5] and in assay [6] was “inactive” in each case. In addition, the Potency entry in assay [7] is “inactive”.

For `CC(C)(O)/C=C/CC(C)(O)C1C(O)CC2(C)C3CCC4C(C)(C)C(=O)CCC4(C)C3CCC12C` (stereo unspecified), the Potency entry in assay [1], in assay [2], in assay [3], in assay [4], in assay [5] and in assay [6] was “inactive” each time. Besides, the Potency result in assay [7] was “inactive”.

For `CC1(C=O)CC[C@]2(C(=O)O[C@@H]3O[C@H](CO)[C@@H](O)[C@H](O)[C@H]3O)CC[C@]3(C)C(=CCC4[C@@]5(C)C[C@H](O)[C@H](O[C@@H]6OC[C@@H](O)[C@H](O)[C@H]6O)[C@@](C)(CO)C5CC[C@]43C)C2C1` (stereo partly specified), the activity change, negative = cell killing in assay [1] was -3.33% [at 9.23 µM]. The Potency result in assay [2] and in assay [3] was “inactive” each time. In addition, in assay [4], the outcome was “inactive [at 11.6 µM]”. In assay [5], the activity change, negative = thiol reactive is 182% [at 11.5 µM]. Moreover, the activity, negative = inhibition in assay [6] is 2.01% [at 11.6 µM]. For the same molecule, the redox activity (% of DA3003) in assay [7] is 8.25% [at 11.5 µM].
